The record followed here is PubChem BioAssay AID540299 (ICCB-Longwood Screening Facility, Harvard Medical School, 2011).

In general, inhibition refers to the drop in the measured response relative to a control, in per cent.

In all, about 100,000 compounds went through this assay and about 440 (0.44%) were called active. Many of the other results were omitted from the sample, so actives are more common in it than they were. A number with no mark means an inactive call. No stated cut-off is given here; in the data, active means inhibition above about 21% (passing the limit was not always enough); inactive means the rest.

For the experiment, the target named is 1,4-dihydroxy-2-naphthoyl-CoA synthase (Mycobacterium tuberculosis (strain ATCC 25618 / H37Rv)) (UniProt P9WNP5). Nature of the experiment: M. tuberculosis MenB inhibitors, primary screen, biochemical, absorbance (AID 540299). The settings on record: MenB enzyme assay, absorbance read-out; active compounds read high; concentration not given here.
1,4-dihydroxy-2-naphthoyl-CoA synthase (Mycobacterium tuberculosis (strain ATCC 25618 / H37Rv)), sequence (P9WNP5 whole entry, looked up): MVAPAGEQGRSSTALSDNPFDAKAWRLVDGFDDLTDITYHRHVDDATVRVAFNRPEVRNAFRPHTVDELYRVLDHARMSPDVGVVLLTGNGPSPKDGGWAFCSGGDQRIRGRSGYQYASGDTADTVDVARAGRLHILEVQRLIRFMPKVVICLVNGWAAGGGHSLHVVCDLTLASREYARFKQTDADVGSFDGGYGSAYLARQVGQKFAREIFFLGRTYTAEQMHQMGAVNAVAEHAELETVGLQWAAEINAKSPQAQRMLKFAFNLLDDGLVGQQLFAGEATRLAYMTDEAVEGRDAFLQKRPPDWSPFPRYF
On to `C=COc1ccc(N)cc1`, for which the inhibition was -24.2%. As to `COc1ccccc1CNCCN1CCOCC1`, the inhibition is 38.3% (active). Consider `Fc1ccc(CNCc2ccccn2)cc1`, for which the inhibition is -6.84%. With `CC1(C)CC(=O)C2=C(C1)N=C1SCCC(=O)N1C2c1ccc(Br)cc1` (configuration not stated), the inhibition is -1.14%. Regarding `Cc1ccccc1NC(=O)COC(=O)c1ccccc1`, the inhibition is 4.34%. Turning to `CC1Sc2nnc(-c3ccc(OC(F)F)cc3)n2N=C1c1ccc(NS(C)(=O)=O)cc1` (configuration not stated), the inhibition is -9.43%. With `CCNC(=S)N1CCn2cccc2C1c1cccs1` (configuration not stated) the figure was -29%; with `CN1C(C(=O)NC2CCCC2)=CC(c2cccs2)=NS1(=O)=O`, -18.8%; with `CN1C(=O)C(C)(C)c2cc(S(=O)(=O)NCCc3ccco3)ccc21`, -23.9%. For `CCCCn1c(N)c(N2CCOCC2)c(=O)n(CC(=O)NCCc2ccccc2)c1=O`, the inhibition was 2.85%. For `CN1C(=O)C(C(=O)O)C2CC1Oc1ccccc12` (configuration not stated), the inhibition was 34.4% (active). On to `Cc1ccc2c(c1)cc(CN(Cc1ccco1)C(=O)c1ccccc1)c1nnnn12`, for which the inhibition was 32.8% (active). For `O=C(O)C1CC=CCC1C(=O)NCCc1ccccc1` (configuration not stated), the inhibition was 36% (active). Regarding `O=C1C=C/C(=N\OC(=O)c2ccccc2)C2=C1C1C=CC2C1` (configuration not stated), the inhibition is -24.3%. The same measure for `CN1C(=O)C(S(=O)(=O)c2ccccc2)C2CC1(C)Oc1ccccc12` (configuration not stated): 11.3%; for `O=C(O)/C(=C/C(=O)c1ccccc1)Nc1ccc(OC(F)(F)F)cc1`: 32.1% (active). As to `COc1ccc(-c2noc(N3CCN(c4ccc(OC)cc4)CC3)n2)cc1`, the inhibition was 1.43%. On to `Cc1cc(N2CCN(C3CCCCC3)CC2)c2nncn2n1`, for which the inhibition is 0.645%. Turning to `COc1ccc(OCC(=O)N2CCC(C(N)=O)CC2)cc1`, the inhibition is -7.08%.

Turning to `O=CN/N=C/c1cn(-c2cccs2)nc1-c1ccccc1`, the inhibition is -3.73%.

For the molecule `COc1cccc(NC(=O)CC2CCCCC2)c1`, the inhibition was -13.2%. For the molecule `CC(c1ccccc1)n1cnc2c(oc3ccccc32)c1=O` (configuration not stated), the inhibition was 7.36%. Regarding `O=C1NC(c2cccc(F)c2)=N/C1=C/c1cc2c(cc1Cl)OCO2`, the inhibition is -89%. As to `O=C(COC(=O)Cn1[nH]c(=O)c2ccccc2c1=O)Nc1ncc(Cl)cc1Cl`, the inhibition is 1.74%. Consider `CCOc1ccc(CN(C)C(C)c2nnc(-c3ccc(C)cc3)o2)cc1` (configuration not stated), for which the inhibition was -8.7%. The same measure for `COC(=O)c1c(NC(=O)CCN2CCOCC2)sc2c1CCCC2`: -12.6%; for `CC(NCCN1CCOCC1)C(=O)NC1CCCCC1` (configuration not stated): 35.5% (active).

On to `COc1ccccc1COCC(O)CN1CCC(=O)CC1` (configuration not stated), for which the inhibition is -22.7%. For `CC(C)c1ccc(-c2noc(C3CCCN(S(C)(=O)=O)C3)n2)cc1` (configuration not stated), the inhibition is 29.2% (active). Take `Cc1ccc(Cn2c(=O)c3ccccc3n3c(SCC(=O)N(C(C)C)C(C)C)nnc23)cc1`: the inhibition is -3.38%. Regarding `Cn1nnc(C(O)CNCc2ccc(F)cc2)n1` (configuration not stated), the inhibition was 29.6% (active). With `O=C1Nc2ccccc2S/C1=C\C(=O)N1CCc2ccccc2C1` the figure was -6.55%; with `Cn1c(=O)c(=O)n(C)c2cc(N3CCCCC3)c(NS(=O)(=O)c3ccc(Br)s3)cc21`, -15.3%. For the molecule `O=S(=O)(/C=C/c1ccccc1)N1CCN(CCc2ccncc2)CC1`, the inhibition was -2.97%.

`CCNc1nnc(-c2ccc(C)cc2)s1`: the inhibition is -8.94%.

As for `COc1ccc(OCCOc2cccc(N)c2)cc1`, the inhibition was -98.6%.

Take `O=C(Nc1ccccc1)c1ccco1`: the inhibition was -38.1%. Consider `COc1ccc(-c2nc3sc(-c4ccc(OC)cc4)nc3s2)cc1`, for which the inhibition is 26.2% (active). For `CC(C)(C)c1oc2cc(Br)c(O)cc2c1C(=O)O`, the inhibition was -32.6%. Turning to `O=C(NCc1ccco1)OCC(F)(F)F`, the inhibition is 8.37%. Consider `Cc1cc(C(=O)N2CCCC2)on1`, for which the inhibition is -1.16%.

Regarding `CCOC(=O)CCSc1ccccn1`, the inhibition is -3.2%. Consider `CN(Cn1nc(Nc2ccccc2F)sc1=S)C1CCCCC1`, for which the inhibition was 4.42%.

Regarding `CC1CCNC(c2cccn2C)CC1` (configuration not stated), the inhibition was -2.11%. Take `O=c1c(O)coc(CO)c1C(Nc1ccccn1)c1ccccc1O` (configuration not stated): the inhibition is -8.94%. Turning to `O=C(Cn1c(=O)oc2ccccc21)N(Cc1ccco1)CC1CCCO1` (configuration not stated), the inhibition is 2.87%.

With `O=C(O)C1C2C=CC(O2)C1C(=O)NCCc1cccc(Cl)c1` (configuration not stated), the inhibition is -14.4%. Turning to `N#CCSc1ccccc1NC(=O)CN1CCc2sccc2C1c1cccs1` (configuration not stated), the inhibition was -20.8%. In the case of `CN(Cc1cccc(Cl)c1Cl)CC(O)COCc1ccccc1` (configuration not stated), the inhibition is -5.12%. The same measure for `O=S1(=O)CCC(S(=O)(=O)NC2CCCC2)C1` (configuration not stated): -11%. With `NS(=O)(=O)c1ccc(NC(=O)Cc2ccccc2F)cc1`, the inhibition was -21.5%.

On to `CCOC(CSc1nnc2c3ccccc3n(CC)c2n1)OCC`, for which the inhibition is -14%. As to `CC1C(=O)N2CCCc3cc(S(=O)(=O)NCc4ccc(F)cc4)cc1c32` (configuration not stated), the inhibition is -7.22%. The same measure for `O=C1CCC(=O)N1CNc1ccc(-c2ccccc2)cc1`: -8.33%; for `C(=C\c1ccccc1)/CNCCCN1CCOCC1`: -52.5%; for `O=C(CN1CCCCC1)N1N=C(c2cccs2)CC1c1ccc(O)cc1` (configuration not stated): -15.9%. The same measure for `Clc1cccc(Nc2nnc(-c3ccc(Br)cc3)o2)c1`: 1.27%; for `CC(C)(C)c1ccc(OCc2nnc(SCC(N)=O)n2-c2ccccc2)cc1`: -20.4%.

For `CCOC(=O)C1(Cc2ccc(O)cc2)NC(c2ccccc2F)C2C(=O)N(C)C(=O)C21` (configuration not stated), the inhibition was -10.9%.

`COc1cc(OC)c(NC(=O)C2CCCN(S(=O)(=O)c3ccc4c(c3)oc(=O)n4C)C2)cc1Cl` (configuration not stated): the inhibition was -18.8%. `CC(C)(C)CNC(=S)NN`: the inhibition was -27.8%.

Turning to `COC(=O)c1ccccc1NC(=O)C1CCN(S(=O)(=O)c2ccc(OC)c(OC)c2)CC1`, the inhibition is -4.4%.
